Read-out in assay [1]: Tissue Factor, F3 (gene 2152)
The assay is described as follows: BSK_CASM3C_TissueFactor: BioMAP Diversity Plus: CASM3C Assay for Tissue Factor Biomarker Activity (AID 2283052).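 Further: cell surface tissue factor protein level read by ELISA.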 Conditions: primary human coronary artery smooth muscle cells; actives raise or lower the signal.

Read-out in assay [2]: Interferon-gamma inducible Protein 10 (IP10), CXCL10 (gene 3627)
The assay is described as follows: BSK_hDFCGF_IP10: BioMAP Diversity Plus: hDFCGF Assay for Interferon-gamma inducible Protein 10 (IP10) Biomarker Activity (AID 2283053). Conditions: primary human foreskin fibroblasts; actives raise or lower the signal. In outline: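 Cells: human dermal foreskin fibroblasts. Exposure: 24 h post-dosing. Detection: IP-10 ELISA, with values expressed against DMSO controls and fitted in both directions.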

Read-out in assay [3]: Urokinase-type plasminogen activator receptor (uPAR), PLAUR (gene 5329)
The assay is described as follows: BSK_CASM3C_uPAR: BioMAP Diversity Plus: CASM3C Assay for Urokinase-type plasminogen activator receptor (uPAR) Biomarker Activity (AID 2283054).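 Further: cell-surface uPAR protein level quantified by ELISA.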 Conditions: primary human coronary artery smooth muscle cells; actives raise or lower the signal.

Read-out in assay [4]: Vascular cell adhesion molecule 1 (VCAM1), VCAM1 (gene 7412)
Description: BSK_CASM3C_VCAM1: BioMAP Diversity Plus: CASM3C Assay for Vascular cell adhesion molecule 1 (VCAM1) Biomarker Activity (AID 2283055).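 Further: VCAM-1 protein level quantified by ELISA on the cells.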 As to conditions: primary human coronary artery smooth muscle cells; actives raise or lower the signal.

Read-out in assay [5]: Collagen III, COL3A1 (gene 1281)
Description: BSK_hDFCGF_CollagenIII: BioMAP Diversity Plus: hDFCGF Assay for Collagen III Biomarker Activity (AID 2283056). As to conditions: primary human foreskin fibroblasts; actives raise or lower the signal. The method in brief:
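ELISA readout of Collagen III in human dermal (foreskin) fibroblasts, taken 24 h post-treatment. Gain or loss relative to DMSO vehicle fitted in both directions.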

Read-out in assay [6]: Epidermal growth factor receptor (EGFR), EGFR (gene 1956)
Description: BSK_hDFCGF_EGFR: BioMAP Diversity Plus: hDFCGF Assay for Epidermal growth factor receptor (EGFR) Biomarker Activity (AID 2283057). As to conditions: primary human foreskin fibroblasts; actives raise or lower the signal. The method in brief:
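Dosing human primary skin fibroblasts, then measuring surface EGFR by ELISA at 24 h, gives the endpoint; gains and losses relative to DMSO were fitted in both directions.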

Read-out in assay [7]: Interleukin-8 (IL8), CXCL8 (gene 3576)
Description: BSK_hDFCGF_IL8: BioMAP Diversity Plus: hDFCGF Assay for Interleukin-8 (IL8) Biomarker Activity (AID 2283058). Conditions: primary human foreskin fibroblasts; actives raise or lower the signal. In outline:
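IL-8 levels read by ELISA at 24 hours after dosing human skin fibroblast cultures. Parallel SRB staining assessed overt cytotoxicity, and gain or loss of signal was fitted against DMSO control.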

A short description of assay [8]: BSK_hDFCGF_Proliferation: Cell Proliferation Assessment in the BioMAP Diversity Plus: hDFCGF Assay (AID 2283059).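 Further: curves fitted for both rise and fall of signal versus DMSO baseline.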 Conditions: primary human foreskin fibroblasts. In outline: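 Steps: dose primary human dermal fibroblasts (foreskin); […] fix in 10% TCA; stain with 0.1% SRB; read 560 nm; fit gain or loss of signal against DMSO.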
Read-out in assay [9]: Macrophage colony-stimulating factor (MCSF), CSF1 (gene 1435)
Description: BSK_hDFCGF_MCSF: BioMAP Diversity Plus: hDFCGF Assay for Macrophage colony-stimulating factor (MCSF) Biomarker Activity (AID 2283060). As to conditions: primary human foreskin fibroblasts; actives raise or lower the signal. The method in brief:
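M-CSF levels read by ELISA at 24 h post-dosing in human skin fibroblasts. Parallel cultures stained with SRB assessed cytotoxicity at the same time point; response fitted in both directions against the DMSO baseline.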

Assay [10] in a line: BSK_hDFCGF_SRB: Viability Assessment in the BioMAP Diversity Plus: hDFCGF Assay (AID 2283061).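 Further: cells exposed to compound for 24 h before the read.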 Conditions: primary human foreskin fibroblasts. The method in brief:
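Viability was read as total protein: after 10% TCA fixation, wells were stained with 0.1% sulforhodamine B and read at 560 nm. Primary human foreskin fibroblasts were dosed for 24 h, with bidirectional fitting versus DMSO.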

Active and inactive are the calls of the source. How the source made its calls: active means hit-call score of the fitted dose curve at least 0.9, where 1 is the maximum; inactive means score below 0.9.

Consider `OCc1c[nH]c2ccccc12`, for which the result in [1], in assay [2], in assay [3], in assay [4], in assay [5] and in assay [6] was inactive. The outcome in assay [7], in assay [9] and in assay [10] was inactive. Further, the AC50 in assay [8] was 23.8 µM (active).

With `CC(C)CCCCCCOC(=O)C1CCCCC1C(=O)OCCCCCCC(C)C` (stereo unspecified), the outcome in [1], in assay [2], in assay [3], in [4], in assay [5] and in assay [6] was inactive. Also, the result in assay [7], in assay [8], in assay [9] and in [10] was inactive.

With `COc1cc(C(C)C)c2c(c1)S(=O)(=O)N(COc1cc(=O)n3cccc(OCCN4CCCCC4)c3n1)C2=O`, the result in assay [1], in assay [3], in assay [5], in assay [6] and in [7] was inactive. Moreover, the AC50 was 6.1 µM (active) in assay [2]; 5 µM (active) in assay [4]; 5.44 µM (active) in assay [8]; 3.29 µM (active) in assay [9]; 8.05 µM (active) in assay [10].

With `Cc1nccn1-c1ccc(Sc2cccc(C3(C(N)=O)CCOCC3)c2)cc1`, the outcome in assay [1], in [3], in assay [5], in assay [6], in [7] and in assay [9] was inactive. Also, the outcome in assay [10] was inactive. The half-maximal activity concentration (AC50) in assay [2] was 10.2 µM (active); in assay [4] it was 14.9 µM (active); in assay [8] it was 4.15 µM (active).

Regarding `OCCOCCOCCO`, the result in assay [1], in assay [2], in [3], in [4], in assay [5] and in assay [6] was inactive. Also, the outcome in assay [7], in [8], in assay [9] and in assay [10] was inactive.

Consider `CCn1nc(C)c2c1C(=O)NCC(c1ccc(O)cc1)=N2`, for which the outcome in assay [1], in assay [2], in [4], in [5], in [6] and in assay [7] was inactive. Also, the result in [10] was inactive. Also, the AC50 in assay [3] is 8.18 µM (active); in assay [8], 11 µM (active); in [9] it was 3.97 µM (active).

`NCC(F)(F)C(F)(F)C(F)(F)C(F)(F)F`: the result in assay [1], in assay [2], in assay [3], in assay [4], in assay [5] and in assay [6] was inactive. In addition, the result in assay [7], in assay [8], in [9] and in [10] was inactive.

Consider `O=S1(=O)CCCO1`, for which the outcome in [1], in assay [2], in assay [3], in assay [4], in [5] and in assay [7] was inactive. For the same compound, the outcome in [8], in [9] and in assay [10] was inactive.

As for `Cn1c(=O)c2[nH]cnc2n(C)c1=O`, the result in assay [1], in assay [2], in assay [3], in assay [4], in assay [5] and in assay [7] was inactive. Besides, the result in assay [8] and in assay [9] was inactive.

In the case of `O=S(=O)(O)c1ccc(N=Nc2c(O)ccc3cc(S(=O)(=O)O)ccc23)cc1`, the result in [1], in assay [2], in assay [3], in assay [4], in [5] and in [7] was inactive. Besides, the outcome in assay [8], in assay [9] and in assay [10] was inactive.

As to `Cc1ncc([C@@H](CCCCCCc2ccc3c(n2)NCCC3)CC(=O)O)cn1`, the result in assay [1], in assay [2], in [4], in assay [5], in assay [6] and in [7] was inactive. Also, the outcome in assay [8], in assay [9] and in [10] was inactive. For the same compound, the AC50 in [3] is 0.148 µM (active).

For `CCCC(CCC)C(=O)O`, the outcome in [1], in assay [2], in [3], in [4], in [5] and in assay [6] was inactive. Further, the result in [7], in [8], in [9] and in assay [10] was inactive.

With `CCCc1ccccc1`, the result in [1], in assay [2], in assay [3], in [4], in assay [5] and in assay [7] was inactive. The outcome in assay [8], in assay [9] and in assay [10] was inactive.

Take `NC(N)=O`: the outcome in assay [1], in [2], in assay [3], in assay [4], in [5] and in assay [6] was inactive. The outcome in [7], in assay [8] and in [10] was inactive.

With `Cc1ccc(S(=O)(=O)NC(=O)NN2CCCCCC2)cc1`, the outcome in assay [1], in assay [2], in [3], in assay [4], in assay [5] and in assay [6] was inactive. For the same compound, the result in [7], in assay [8], in [9] and in [10] was inactive.

As to `C[C@]12C=CC(=O)C=C1CC[C@H]1[C@@H]3C[C@@H](O)[C@](O)(C(=O)CO)[C@@]3(C)C[C@H](O)[C@@]12F`, the AC50 is 0.149 µM (active) in assay [1], 0.818 µM (active) in [8] and 0.58 µM (active) in assay [9]. The result in assay [2], in [3], in assay [4], in assay [5], in assay [6] and in assay [7] was inactive. Also, in assay [10], the outcome was inactive.

For the compound `NNC(=O)c1ccncc1`, the result in assay [1], in assay [2], in [3], in assay [4], in assay [5] and in assay [7] was inactive. In addition, the outcome in assay [8], in assay [9] and in [10] was inactive.

`Nc1ccn([C@@H]2O[C@H](CO)[C@@H](O)[C@@H]2O)c(=O)n1`: the result in assay [1], in [2], in [3], in assay [4], in assay [5] and in assay [6] was inactive. Moreover, the result in assay [7], in assay [9] and in assay [10] was inactive. Further, the AC50 in [8] is 0.615 µM (active).

As for `OCCC(F)(F)C(F)(F)C(F)(F)C(F)(F)F`, the result in [1], in assay [2], in assay [3], in [4], in [5] and in assay [7] was inactive. The outcome in assay [8], in assay [9] and in [10] was inactive.

With `COc1cc2c(c(OC)c1OC)-c1ccc(OC)c(=O)cc1[C@@H](NC(C)=O)CC2`, the outcome in assay [1], in [3], in assay [5], in [7], in assay [9] and in [10] was inactive. For the same compound, the values for the AC50 in assay [2], in assay [4] and in assay [8] were 4.08 µM (active), 0.579 µM (active) and 1 µM (active), respectively.

As for `CCCOc1ccc(S(=O)(=O)N2CCN(CC)CC2)cc1-c1nc2c(CC)n(Cc3ccccn3)nc2c(=O)[nH]1`, the result in [1], in [2], in assay [3], in [4], in [5] and in [6] was inactive. The outcome in [7], in assay [8], in [9] and in assay [10] was inactive.

On to `CCCCCCCCCCCCCCO`, for which the AC50 in assay [1] was 31.5 µM (active); in [2], 28.3 µM (active); in assay [3], 33.3 µM (active); in assay [4], 20 µM (active); in assay [5], 11 µM (active); in assay [7], 33.3 µM (active). In addition, the AC50 in assay [8] is 12.2 µM (active); in assay [9], 24.9 µM (active); in assay [10], 30.2 µM (active). Also, in assay [6], the result was inactive.
